# Shown are actives, neighbours in structure and some others; about 6.1% of the full set was active somewhere.
# D1 ag – Allosteric Agonists of the Human D1 Dopamine Receptor: qHTS; D(1A) dopamine receptor (Homo sapiens), P21728; HEK293 T-REx D1 cells, calcium flux, agonist mode; activation, % at 2 µM; actives 1% (n = 360,000); in the data active = activation above about 30%; note: 0% is about no effect
#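 Inducible HEK293 T-REx D1 cells, force-coupled to calcium signalling, were plated at 4000 cells/well with tetracycline and held overnight at 30 C. After no-wash calcium dye loading, compound-evoked calcium rise over 180 s flagged agonists.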
# D1 antag – Antagonist of Human D 1 Dopamine Receptor: qHTS | HEK293 TREx D1 cells, calcium flux, dopamine EC80; stronger effect = lower value | AID 504652, 2011 | activity change, negative = inhibition, % at 10 µM | actives 3.2% (n = 360,000); in the data active = activity change below about -30%; note: % is set by controls: 0 for no effect and ±100 for the full control effect
#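 Antagonism measured as reduced calcium response to an EC80 dopamine addition following 180 s compound pre-read; cells were inducible HEK293 Trex D1 plated overnight at 30 C, read kinetically at 1 cycle/sec.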
# D1 potentiator – Potentiators of Human D1 Dopamine Receptor: qHTS; HEK293 TREx D1 cells, calcium flux, dopamine EC20 potentiation; potentiation, % at 10 µM; actives 0.036% (n = 360,000); AID 504651, 2011; in the data active = potentiation above about 30%; note: 0% is about no effect
# DRD3 agonist – qHTS of D3 Dopamine Receptor Agonist: qHTS | D(3) dopamine receptor (Homo sapiens), P35462 | D3R DiscoveRx beta-arrestin cells, luminescence, 90 min | max activation, % | actives 0.58% (n = 410,000) | AID 652048, 2013; in the data active = max activation above about 30%; note: 0% is about no effect
# Target sequence (P35462 whole entry, looked up): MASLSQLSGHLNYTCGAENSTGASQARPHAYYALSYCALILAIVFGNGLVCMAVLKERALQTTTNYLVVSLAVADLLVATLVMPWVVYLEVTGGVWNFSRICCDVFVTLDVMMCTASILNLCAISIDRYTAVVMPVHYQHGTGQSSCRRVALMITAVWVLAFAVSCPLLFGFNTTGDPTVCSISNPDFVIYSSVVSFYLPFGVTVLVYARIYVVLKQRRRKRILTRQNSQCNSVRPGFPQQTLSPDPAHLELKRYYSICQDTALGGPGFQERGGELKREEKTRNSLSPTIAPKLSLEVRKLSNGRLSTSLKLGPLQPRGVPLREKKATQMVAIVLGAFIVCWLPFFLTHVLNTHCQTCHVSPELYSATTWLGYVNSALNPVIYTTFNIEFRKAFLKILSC
#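 Agonist mode: compounds and dopamine controls were applied to plated cells for 90 min at 37 degrees C after an overnight attachment at 1500 cells/well. Luminescent read-out followed 30 - 60 minutes at room temperature with DiscoveRx detection reagent.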
# DRD3 antagonist – qHTS of D3 Dopamine Receptor Antagonist: qHTS. D3R cells, DiscoveRx beta-arrestin luminescence, antagonist mode; stronger effect = lower value. max response, negative = inhibition, %. actives 2.5% (n = 360,000). AID 652054, 2013; in the data active = max response below about -50%; inconclusive = no clear call, values can overlap the other calls; note: % is set by controls: 0 for no effect and ±100 for the full control effect
#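 Cells expressing the human receptor were seeded at 1500 cells/well, incubated overnight at 37 degrees C in 5% CO2, then exposed to library compounds with dopamine controls for 90 minutes at 37 degrees C before luminescent detection.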
# An asterisk follows results filed as active; ? = inconclusive; nt = not tested or not shown.
SMILES,D1 ag,D1 antag,D1 potentiator,DRD3 agonist,DRD3 antagonist
N#C/C(=C/c1ccc(N2CCCCC2)o1)C(=O)Nc1ccc(Cl)cc1,419.9*,-2.6,-18.1,2.2,15.8
Cc1sc2ncn(CC(=O)NCC(=O)N(C)Cc3ccccc3)c(=O)c2c1C,0.9,-4.6,-0.1,11.5,15.1
C/C(=N\NC(=S)NCc1ccccc1)c1ccc(C#N)cc1,0.2,-32.8*,-0.8,0.8,-15.4
CCOC(=O)c1cc(C#N)c(N2CCN(C)CC2)nc1-c1ccccc1,-0.6,9.9,-1.8,-22.8,-69.4*
CC1(C)NC(=O)N(CC(O)CN(c2cccc([N+](=O)[O-])c2)S(=O)(=O)c2ccccc2)C1=O (centres undefined),1.6,8.0,-5.9,6.7,15.4
O=C(NCCCCCCNC(=O)c1ccccc1O)c1ccccc1O,28.9,-41.6*,-6.7,10.2,6.4
CC(C)C(=O)N1CCN(c2nc(-c3ccc(Cl)cc3)cs2)CC1,0.2,0.1,7.3,3.8,26.5
COc1ccc(-c2oc(NC(=O)c3ccc(C)cc3)c(C#N)c2-c2ccc(OC)cc2)cc1,2.4,12.6,-5.9,-3.6,20.8
Cc1ccc(COc2ccsc2C(=O)NNC(N)=S)cc1,2.0,6.9,-1.7,-0.1,-2.6
COc1ccc(N2CCN(CC(=O)Nc3c(C)cc(C)cc3C)CC2)cc1,-0.1,-9.3,-3.0,-2.5,-13.8
COc1cc(C#Cc2c(-c3cncn3C)n(C)c3ccc(-c4ccc(OC)c(OC)c4)cc23)cc(OC)c1,1.8,nt,-5.1,70.3*,104.6
Cc1ccc(NC(=O)CN2CCc3ccccc3C2)cc1S(=O)(=O)N(C)C,3.5,-1.8,-6.4,-1.8,?
CCCN1C[C@H](CSC)C[C@@H]2c3cccc4[nH]cc(c34)C[C@H]21,51.0*,-88.3*,-5.9,84.4*,26.5
COC(=O)c1sccc1S(=O)(=O)N(CC(=O)NCc1ccc(F)cc1)c1ccc(C)c(C)c1,-0.8,0.7,-2.8,7.8,nt
COCCNc1nc(NCc2cccc(Cl)c2)c2cnn(C)c2n1,5.3,-6.3,-0.1,11.7,nt
Cc1csc2nc(COC(=O)c3cccc(NC(=O)COc4ccc(Cl)cc4)c3)cc(=O)n12,4.7,-11.2,-0.3,0.5,nt
Cc1ccccc1N=Nc1c(O)n(C)c2ccccc12,4.6,-39.0*,-4.0,-3.4,-27.2
Cc1ccc(CNC(=O)C2CCC(=O)N(CCc3cccc(F)c3)C2)cc1 (centres undefined),1.7,-42.9*,-10.8,3.2,-7.0
O=[N+]([O-])c1ccc(CN2CCN(c3ccc(Cl)cc3)CC2)o1,4.9,-32.3*,0.0,-14.3,-26.8
CC(=O)Nc1ccc(NC(=O)c2cccc(C(=O)OC(C)C)n2)cc1,0.9,7.3,-4.2,0.2,11.0
COc1cccc(CNC(=O)CCCN2C(=O)CCn3nc(-c4cccn4C)cc32)c1,0.2,-3.7,-1.7,7.5,nt
CC(C)C(=O)Nc1ccc(COc2ccccc2CN(Cc2ccccc2)C(=O)OC(C)(C)C)cc1,nt,nt,nt,-11.2,0.0
O=C(Oc1cccc2cccnc12)c1ccco1,-1.2,5.3,-0.7,-12.8,?
CN(Cc1ccccc1)S(=O)(=O)c1ccc(Cl)nc1,0.3,2.4,1.3,-1.3,19.7
CN(C)c1ccc(/C=C(/NC(=O)c2ccccc2)C(=O)NCCCn2ccnc2)cc1,33.8*,-14.7,-0.6,4.6,-6.9
CCCc1nc2ccccc2c(=O)n1CC(=O)c1ccc(F)cc1,2.6,0.1,-3.4,1.8,44.4
Cc1n[nH]c(=O)nc1NC1CCCCC1,0.5,-43.9*,1.8,-3.2,10.9
CC1Nc2ncnc(N3CCN(c4ccccn4)CC3)c2N(Cc2ccccc2)C1=O (centres undefined),-0.4,13.2,-5.9,-45.0,-106.3*
COc1ccc(Br)c(C(=O)N(C)CC(=O)Nc2ccc(N3CCOCC3)cc2)c1,-0.2,-50.7*,-3.4,9.3,-5.9

# From PubChem BioAssay
